High-throughput results deposited in PubChem by several laboratories.
Compounds with a hit are over-represented: about 2.9% of the library has one in this group of screens.
S1P4 antagonist: blocks the human S1P4 receptor; inhibition, % at 4.98 µM; S1P4-expressing cells, antagonist mode, reporter read-out; hit rate 0.26% among 220,000; O95977; AID 1510; in the data active = inhibition above about 29%;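 also: 0% = wells stimulated with agonist and 100% = vehicle wells without agonist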
HSF1 inhib: HSF1 inhibition. NIH3T3-HGL HSE-luciferase, MG132-induced, luminescence 8 h; stronger effect = lower value. activity change, negative = inhibition, % at 7.5 µM (by protocol). hit rate 0.77% among 300,000. AID 2098;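 active = more than half of replicate wells show activity change below -50%, luminescence cut by over half; inconclusive = some wells, but at most half, below -50%; inactive = no replicate well below -50%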;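 also: luciferase reports HSF-1 transcriptional activity via heat shock element; 0% = median of DMSO wells and -100% = zero luminescence signal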
Hsp70 activator: Hsp70 transcriptional activation, primary screen; HeLa Hsp70 promoter luciferase reporter, luminescence; scaled: vehicle 0, proteasome-inhibitor control 100%; hit rate 0.04% among 200,000; activation, % at 10 µM;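 active = activation above the mean across all tested compounds plus 3 SD, cutoff set per campaign, cut at about 5.5% in these data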;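 also: 100% = MG132 at 30 µM as the positive control and 0% = DMSO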
HSF1 activator: increases HSF-1 driven luciferase reporter signal; AID 504408; NIH3T3-HGL HSF-1 luciferase reporter, MG132, 8 h; 100% = twice DMSO control signal; activation, % at 9 µM; hit rate 1.7% among 300,000;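 active = mean replicate activation of at least 50% with a set share of replicates each reaching 50%; inconclusive = only one of those two conditions met; inactive = mean below 50% and too few replicates reaching it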;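 also: 0% = median of the neutral control wells and 100% = twice that signal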
S1P4 agonist: human S1P4 receptor agonism | S1P4-expressing cell line, agonist reporter assay | activation, % at 4.98 µM | hit rate 0.35% among 220,000; in the data active = activation above about 11%;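 also: 0% = DMSO vehicle and 100% = reference agonist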
S1P3 antag: antagonists of human S1P3 receptor; Q99500; CHO S1P3 NFAT-BLA reporter, FRET fluorescence, antagonist mode; inhibition, % at 4.98 µM; hit rate 0.27% among 170,000; AID 485;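 active = inhibition above the plate cutoff, the mean inhibition of test wells on that plate plus 3 SD, cut at about 28% in these data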;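 also: cells challenged with S1P at its EC80 of 0.8 µM; blue over green emission ratio from cleaved BLA substrate after 4 h stimulation; 0% = S1P-stimulated wells and 100% = unstimulated DMSO-only wells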
S1P4 antag cf: confirmation of human S1P4 receptor antagonists; shares compounds with S1P4 antagonist; S1P4-expressing cell line, antagonist mode, reporter read-out; inhibition, % at 4.98 µM; hit rate 71% among 520; in the data active = inhibition above about 30%
S1P1 antagonist: counter-screen for S1P4 antagonists: antagonists of human S1P1. shares compounds with S1P4 antagonist. cell-based S1P1 antagonist counterscreen, inhibition. inhibition, % at 4.98 µM. hit rate 37% among 520. AID 1564; in the data active = inhibition above about 40%;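 also: receptor stimulated with S1P near its EC80; 0% = agonist stimulated wells and 100% = vehicle only wells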
Target sequence (P21453 whole entry, looked up): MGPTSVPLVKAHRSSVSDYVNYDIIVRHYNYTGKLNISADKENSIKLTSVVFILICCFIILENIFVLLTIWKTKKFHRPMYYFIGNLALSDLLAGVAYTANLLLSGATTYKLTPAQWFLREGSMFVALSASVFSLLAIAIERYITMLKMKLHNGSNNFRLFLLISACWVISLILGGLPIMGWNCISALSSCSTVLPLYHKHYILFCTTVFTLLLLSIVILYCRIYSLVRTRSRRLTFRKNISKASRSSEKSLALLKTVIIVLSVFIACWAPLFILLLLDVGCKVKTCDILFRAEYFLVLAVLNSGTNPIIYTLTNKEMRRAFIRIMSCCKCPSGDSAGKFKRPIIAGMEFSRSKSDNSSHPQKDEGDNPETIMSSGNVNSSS
An asterisk follows results filed as active; ? = inconclusive; . = no result shown.

SMILES | S1P4 antagonist | HSF1 inhib | Hsp70 activator | HSF1 activator | S1P4 agonist | S1P3 antag | S1P4 antag cf | S1P1 antagonist
O=c1c(Cl)c(Cl)cnn1Cc1ccccc1Cl | 46* | 24 | 1 | 49 | 1 | 4 | 115* | 58*
CN(C)/N=C/C=C1\CCC/C(=C\c2ccc(F)c(F)c2)C1=O | 29* | 69 | 5 | 116* | 1 | -3 | 34* | 42*
COc1ccc([N+](=O)[O-])c(S(=O)(=O)c2ccccc2)n1 | 88* | 4 | . | -10 | -2 | -10 | 119* | 79*
CN(Cc1ccccc1C#N)S(=O)(=O)c1cccs1 | . | -2 | . | 1 | . | . | . | .
CCCc1cnc(NCCNCC(O)COc2ccc(Cl)c(Cl)c2)nc1 (stereo unspecified) | 31* | 2 | . | 5 | -1 | 9 | 25 | 64*
Cc1ccc(C)c(OCC(=O)Nc2ccc3c(c2)OCO3)c1C | 30* | -8 | 0 | 7 | 0 | 8 | 2 | 6
Cc1ccc(-n2nnnc2Sc2ccc(S(=O)(=O)NCCN(C)C)cc2[N+](=O)[O-])cc1 | 49* | -9 | 0 | -2 | 3 | -6 | 68* | 59*
O=c1[nH]sc2ccccc12 | 32* | -22 | 0 | -25 | 3 | 5 | 91* | 5
Cc1cc(NC2CCCCC2)nc2ccccc12 | 30* | 8 | 0 | 25 | 0 | -10 | 18 | 55*
CCOC(=O)C1(CCc2ccccc2)CCN(C(=O)C2CCCO2)CC1 (stereo unspecified) | -11 | 6 | 0 | -2 | 2 | 14 | . | .
CC(=O)N1CCc2c(sc(NC(=O)c3ccc([N+](=O)[O-])o3)c2C#N)C1 | 33* | -1 | 0 | -11 | 0 | 2 | 82* | 34
Cc1ccc(S(=O)(=O)N2CCCOC2CNC(=O)C(=O)NCCc2c[nH]c3ccccc23)cc1 (stereo unspecified) | -17 | -4 | -1 | 26 | 0 | -1 | . | .
Cc1ccc(C2=Nc3ccccc3SC(c3cccc([N+](=O)[O-])c3)C2)cc1 (stereo unspecified) | 45* | 38 | . | 67* | 1 | 3 | 12 | 6
COc1cc(/C=C2\SC(=S)N(CCCCC(=O)O)C2=O)ccc1OS(=O)(=O)c1ccc(C)cc1 | . | -33 | . | -49 | . | . | . | .
COc1cc(NC(=O)Cn2ncc(Cl)c(Cl)c2=O)c(C)cc1[N+](=O)[O-] | 93* | -93* | 0 | -93 | 10 | -15 | 119* | 40*
O=[N+]([O-])c1ccc(-c2cn(-c3ccccc3)c(=S)[nH]2)cc1 | -14 | 17 | 3 | 30 | 0 | 16 | . | .
O=[N+]([O-])c1ccc(N=Nc2c(Cl)cc(O)cc2Cl)cc1 | 31* | 6 | . | 13 | 1 | 3 | 67* | 18
O=c1oc2c(O)cccc2cc1-c1nc2ccccc2[nH]1 | . | 10 | . | 42 | . | . | . | .
O=C1C(Cl)=C(Nc2ccc3cn[nH]c3c2)C(=O)c2ccccc21 | 62* | -90* | . | -89 | 1 | 9 | 95* | 91*
COc1ccc(N2C(=O)CC(N3CCN(S(=O)(=O)c4ccc(Cl)cc4)CC3)C2=O)cc1 (stereo unspecified) | 30* | -3 | 0 | 10 | 0 | -10 | -7 | -6
Cc1ccccc1-c1nnc(SCCOc2ccc3c(C)cc(=O)oc3c2)o1 | -22 | -11 | 0 | 8 | 0 | . | . | .
O=S(=O)(c1ccc(Cl)cc1)c1snnc1-c1ccccc1 | 36* | 33 | 0 | 66* | -2 | . | 72* | 8
CCC(c1nnnn1CCc1ccccc1)N1CCN(C(=O)c2ccco2)CC1 (stereo unspecified) | 33* | -3 | 0 | 2 | -2 | -20 | 7 | 18
Cc1cc(C)n2nc(C(=O)Nc3nccs3)nc2n1 | 4 | 5 | 0 | 21 | -1 | . | . | .
Cc1ccccc1CS(=O)(=O)c1nnc([C@H](Cc2ccccc2)NC(=O)OC(C)(C)C)o1 | 71* | 9 | 0 | 36 | -2 | . | 108* | 34
SMILES | S1P4 antagonist | HSF1 inhib | Hsp70 activator | HSF1 activator | S1P4 agonist | S1P3 antag | S1P4 antag cf | S1P1 antagonist
CCCCOc1ccc(-c2nnn(CC(=O)NCc3ccco3)n2)cc1 | -6 | 27 | 0 | 45 | -2 | -43 | . | .
CC(Nc1ccc(F)cc1F)C(=O)NC(=O)NC1CCCCC1 (stereo unspecified) | 30* | 10 | 0 | 20 | 2 | -11 | -4 | 15
O=c1[nH]c(Cc2ccccc2Cl)nc2ccccc12 | -9 | 4 | 0 | 0 | -2 | -1 | . | .
COc1cccc(-n2nnnc2S(C)(=O)=O)c1 | 42* | 256 | 0 | 325* | 0 | . | 110* | 17
CCCC1=Nc2cc(C(=O)NCCCN3CCOCC3)ccc2Sc2ccccc21 | . | 2 | . | 2 | . | . | . | .
N#Cc1nccnc1S(=O)(=O)c1cccs1 | 41* | 49 | . | 47 | 0 | 4 | 97* | 56*
O=C(Nc1ccc([N+](=O)[O-])cc1)Nc1ccc(OC(F)F)c(Cl)c1 | -3 | . | 0 | . | -1 | 19 | . | .
CCCc1cc(CNC(=O)C2CCC(=O)N(Cc3ccccc3OC)C2)on1 (stereo unspecified) | . | -1 | . | 1 | . | . | . | .
COc1ccc([N+](=O)[O-])c(S(=O)(=O)c2ccc(Cl)cc2)n1 | 93* | 21 | . | 9 | -1 | -7 | 117* | 104*
O=C(Nc1nnc(-c2cccs2)o1)c1cccc(Oc2ccccc2)c1 | 32* | . | 0 | . | 2 | -32 | 98* | 94*
NC(=O)c1ccccc1NC(=O)/C=C/c1cccc(Cl)c1 | -20 | 7 | 1 | -2 | 4 | . | . | .
O=C(Nc1ccc(S(=O)(=O)N2CCOCC2)cc1)c1ccc([N+](=O)[O-])o1 | 68* | 105 | . | 123* | 1 | 3 | 85* | 36
CCOc1ccccc1NC(=O)c1nc(S(=O)(=O)Cc2cccc(C)c2)ncc1Cl | . | ? | . | -39 | . | . | . | .
Cc1nn(C)c(C)c1N1C(=O)c2cccc3c(Br)ccc(c23)C1=O | 44* | . | -1 | . | 1 | . | 89* | 85*
COc1cc(C(=O)NCCc2ccc3c(c2)OCCO3)ccc1OCC(=O)N1CCOCC1 | -11 | 1 | 0 | 1 | 1 | . | . | .
Cc1cc(NC(=O)c2ccccc2-c2ccccc2)ccc1Br | 37* | 7 | 0 | 19 | -1 | -1 | 32* | 14
O=[N+]([O-])c1ccc(N/N=C/c2c[nH]c3ccccc23)cc1 | 37* | 103 | 0 | 155* | -3 | . | 50* | 78*
COc1cccc(C(=O)NC(=S)NCc2ccco2)c1 | -17 | -9 | 0 | -3 | 0 | 11 | . | .
Cc1ccc(OCC(=O)Nc2ccc(CN3CCCCC3)cc2)c(C)c1 | -33 | -4 | 0 | 3 | -2 | -2 | . | .
